The text below walks through data of PubChem BioAssay.

Values joined by “and” are separate entries in the source; they are usually repeats but may differ in a detail not shown here. Equal entries are not always repeated. Results filed as inconclusive are left out. Active and inactive are the calls of the source. Unless noted, cut-off not given; nearly all actives show AC50 up to about 26 µM.

As usually defined, the viability is a read-out of living cells in per cent, often relative to untreated cells. What is called inhibition is the drop in the measured response relative to a control, in per cent.

A short description of assay [1]: differential killing of epithelial or mesenchymal cells, primary screen, imaging, PC-3E GFP, TEM4-18 mCherry, co-culture (AID 1345086;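 active means compounds killing one labelled cell type while sparing the other, by normalised counts and ratio limits, not self-fluorescent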;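 on all read-outs here: cells exposed to compound for 72 h before imaging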;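 on red/green cell ratio (normalised): normalised mesenchymal count divided by normalised epithelial count so high means epithelial killing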). Particulars: imaging cell counts, at 1 µM; for red/green cell ratio (normalised): actives lie on both sides, counts scaled to control wells, 1 = unselective.
Assay [2] deals with Mitogen-activated protein kinase 7 (Homo sapiens) (UniProt Q13164). Nature of the assay: ERK5 transactivation activators in reporter cells, primary screen, cell-based, HTS (AID 1508626;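 active means luciferase signal above three times the same-plate solvent-only control wells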;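 further: luciferase driven by Gal4-ERK5 fusion binding five Gal4 sites before minimal TATA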). The note with it: HeLa Gal4-ERK5 transactivation, 18 h, at 5 µM, stronger effect = higher value.
Assay [3] in a line: sensitizers of A549 cells to miR-34 induction, primary screen, imaging, A549 dox-inducible miR-34, nuclei and caspase counts (AID 1347080;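 active means compounds whose cell count with miR-34 switched on is under 0.7 times the count with it off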). The note with it: A549 miR-34 inducible, Hoechst nuclei count, 48 h.
The nature of assay [4]: liver-stage malaria parasite growth inhibition, primary screen, cell-based, HepG2, luciferase luminescence, HepG2 viability (AID 624349; in the data active means parasite load remaining mostly below about 12%, no sharp cut-off; inactive means mostly above about 10%;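 further: 100% = mean of DMSO negative control wells on the same plate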). The note with it: P. berghei liver stage in HepG2, luciferase luminescence, concentration not given here; parasite load remaining: stronger effect = lower value; viability: measured here: HepG2 viability without parasites.
Assay [5] in a line: growth inhibition of DIPG glioma cells, dose response, cell-based, SU-DIPG-XVII, MIPE5.0, CellTiter-Glo, qHTS (AID 1347060). Particulars: SU-DIPG-XVII viability, CellTiter-Glo ATP luminescence. A general note: Cellular ATP, detected with luciferase, serves as a proxy for viable cell number.
Assay [6] in a line: JHH-DIPG-1 glioma cell viability, MIPE5.0 library, CellTiter-Glo luminescence, qHTS (AID 1347067).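 Further: cells exposed to compound for 48 hours before readout.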 Particulars: JHH-DIPG-1 glioma viability, CellTiter-Glo ATP luminescence.
The nature of assay [7]: survival rescue of mitochondrial mutant cells in low glucose, primary screen, MELAS cybrids, Rieske KO mouse fibroblasts, CellTiter-Glo (AID 1508586;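 active means mean z-score across replicates of 1.96 or higher in either the MELAS or the Rieske mutant cell line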;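 further: z relative to plate mean and SD of compound and empty wells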).
Assay [8] has as its target NAD(+) hydrolase SARM1 (Homo sapiens) (UniProt Q6SZW1). Nature of the assay: SARM1 TIR NADase inhibitors, cell lysate, NAD-Glo luminescence (AID 1508614;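 active means compound whose remaining NAD level is above about 45 nM, limit read from the data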). Particulars: SAM-TIR HEK293T lysate NADase, at 1 µM, stronger effect = higher value.
Assay [9] in a line: viability rescue of complex I mutant cybrids, primary screen, cell-based, galactose medium, ATP luminescence (AID 1645843;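 active means z-score of at least 1.8 in each of two replicates, scored against plate mean and spread of sample wells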;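 further: positive z means more ATP and so rescue of galactose-driven cybrid death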). Particulars: complex I mutant cybrid cells, 72 h, stronger effect = higher value.
For assay [10], the system named is Hepatitis C virus NS3 helicase. Nature of the assay: HCV NS3 helicase inhibitors, primary screen, biochemical, fluorescence polarization, LOPAC1280 library (AID 687035; in the data active means inhibition above about 37%). The note with it: Purified HCV NS3 helicase, Cy5-dT15 ssDNA binding fluorescence polarization; stronger effect = higher value; concentration not given here. (Fluorescence polarisation rises when a labelled molecule tumbles more slowly, as on binding a larger partner.)

A short description of assay [11]: Cy5 fluorescence quenching or enhancement artefacts, artefact control for HCV NS3 helicase inhibitor project, biochemical, LOPAC1280 (AID 687037; call rule not given here). The note with it: Cy5-DNA-NS3h complex fluorescence interference counterscreen.
Assay [12] can be described thus: viability loss in pontine glioma line – cell-based, SU-DIPG-XXV, MIPE5.0, CellTiter-Glo, qHTS, dose response (AID 1347065).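 Further: cells exposed to compound for 48 hours before ATP readout.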 The note with it: CellTiter-Glo ATP luminescence.
Assay [13] can be described thus: phospholipid biosynthesis inhibitors in animal cells, primary screen, cell-based, LOPAC library, screen 4 (AID 1347384; call rule not given here). The note with it: phospholipid biosynthesis inhibition screen, at 10 µM.
A short description of assay [14]: hESC survival regulators, cell-based (AID 493140; call rule not given here;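 further: cells exposed to compounds for four days before counting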). Particulars: human embryonic stem cell survival screen; stronger effect = higher value.
Where [15] appears, read: measured here: epithelial PC-3E GFP cell survival.
Where [16] appears, read: measured here: mesenchymal TEM4-18 mCherry cell survival.
Where [17] appears, read: stronger effect = lower value, cell number ratio, induced over uninduced.
The mark [18] stands for this setting: measured here: relative caspase fold change +Dox/-Dox.
[19] abbreviates: measured here: total cells with miR-34 induction, stronger effect = lower value.
[20] abbreviates: measured here: total cells without miR-34 induction.

Chain of Mitogen-activated protein kinase 7 (Homo sapiens) (Q13164 whole entry, looked up, the tested form may be a part): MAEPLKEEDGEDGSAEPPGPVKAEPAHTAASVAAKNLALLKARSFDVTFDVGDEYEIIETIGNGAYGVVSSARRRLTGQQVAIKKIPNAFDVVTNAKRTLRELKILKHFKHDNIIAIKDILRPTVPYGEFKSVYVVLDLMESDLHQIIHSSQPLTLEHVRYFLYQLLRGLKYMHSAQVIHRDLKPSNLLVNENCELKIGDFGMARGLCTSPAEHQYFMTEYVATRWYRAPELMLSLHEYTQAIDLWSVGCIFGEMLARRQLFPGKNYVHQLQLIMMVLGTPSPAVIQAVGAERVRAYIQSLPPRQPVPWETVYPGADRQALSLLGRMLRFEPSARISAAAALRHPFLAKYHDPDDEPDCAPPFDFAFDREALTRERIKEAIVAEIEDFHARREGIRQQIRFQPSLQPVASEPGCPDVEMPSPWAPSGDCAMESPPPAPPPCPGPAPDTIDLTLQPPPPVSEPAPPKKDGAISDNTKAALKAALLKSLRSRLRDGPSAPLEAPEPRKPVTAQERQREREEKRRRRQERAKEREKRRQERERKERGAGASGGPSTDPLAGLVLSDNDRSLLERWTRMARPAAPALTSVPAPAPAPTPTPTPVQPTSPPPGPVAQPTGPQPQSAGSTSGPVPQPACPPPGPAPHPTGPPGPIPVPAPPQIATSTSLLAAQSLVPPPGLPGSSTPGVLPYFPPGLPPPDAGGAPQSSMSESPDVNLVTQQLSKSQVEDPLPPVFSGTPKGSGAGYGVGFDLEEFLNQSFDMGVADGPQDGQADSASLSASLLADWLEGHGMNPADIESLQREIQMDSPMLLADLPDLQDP
Chain of NAD(+) hydrolase SARM1 (Homo sapiens) (Q6SZW1 whole entry, looked up): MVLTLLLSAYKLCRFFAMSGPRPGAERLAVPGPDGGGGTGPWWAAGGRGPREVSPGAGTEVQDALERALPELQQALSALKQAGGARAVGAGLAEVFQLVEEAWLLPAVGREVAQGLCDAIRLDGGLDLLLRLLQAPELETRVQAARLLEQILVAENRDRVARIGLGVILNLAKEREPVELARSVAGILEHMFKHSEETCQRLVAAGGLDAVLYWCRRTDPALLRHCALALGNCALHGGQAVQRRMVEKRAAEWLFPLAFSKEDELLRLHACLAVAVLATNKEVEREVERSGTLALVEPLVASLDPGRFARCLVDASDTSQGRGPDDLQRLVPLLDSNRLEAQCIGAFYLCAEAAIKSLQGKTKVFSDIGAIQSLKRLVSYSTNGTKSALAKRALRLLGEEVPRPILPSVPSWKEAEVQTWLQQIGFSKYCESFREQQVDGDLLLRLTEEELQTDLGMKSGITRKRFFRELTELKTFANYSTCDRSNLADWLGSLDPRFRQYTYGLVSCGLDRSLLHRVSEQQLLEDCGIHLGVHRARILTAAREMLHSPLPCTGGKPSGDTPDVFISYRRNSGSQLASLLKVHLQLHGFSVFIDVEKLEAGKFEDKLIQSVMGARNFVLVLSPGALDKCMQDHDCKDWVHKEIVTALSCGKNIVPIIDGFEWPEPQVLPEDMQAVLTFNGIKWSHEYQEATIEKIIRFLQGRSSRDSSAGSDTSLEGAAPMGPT

As to `CC(C)=CCC/C(C)=C/CC/C(C)=C/CC/C(C)=C/CC/C(C)=C/CC/C(C)=C/CC/C(C)=C/CC/C(C)=C/CC/C(C)=C/CO`, the red/green cell ratio (normalised) in assay [1] is 1.11 (inactive). Further, the normalised cell number was determined as 0.97 in assay [1] (setting [15]) and 1.07 in assay [1] (setting [16]). Further, the luciferase signal in [2] was 20 AU (inactive).

`CC1(C)S[C@@H]2[C@H](NC(=O)[C@H](C(=O)O)c3cccs3)C(=O)N2[C@H]1C(=O)O`: the red/green cell ratio (normalised) in assay [1] was 0.96 (inactive). The normalised cell number in [1] (setting [15]) amounted to 1.05; in assay [1] (setting [16]), 1.01. The fold change is 0.949 (inactive) in [3] (setting [17]) and 0.673 in assay [3] (setting [18]). Moreover, the cell count in assay [3] (setting [19]) was 9210; in [3] (setting [20]), 9700.

Regarding `CC(C)(CO)[C@@H](O)C(=O)NCCC(=O)O`, the parasite load remaining in assay [4] is 90.7% (inactive) and 34.6% (inactive). Moreover, the viability in assay [4] is 107% and 75%. For the same molecule, the red/green cell ratio (normalised) in [1] is 1.39 (inactive). Moreover, the normalised cell number is 0.63 in [1] (setting [15]) and 0.88 in assay [1] (setting [16]). Besides, the outcome in assay [5] and in assay [6] was inactive. The fold change in assay [3] (setting [17]) is 0.92 (inactive) and 0.869 (inactive) and 0.91 (inactive); in assay [3] (setting [18]), 0.716 and 3.95 and 1.15. For the same molecule, the cell count in assay [3] (setting [19]) was 9860 and 12000 and 9850; in assay [3] (setting [20]), 10700 and 13800 and 10800. Also, the z-score in assay [7] (MELAS cybrid survival, CellTiter-Glo 48 h, stronger effect = higher value) is -0.406 (inactive) and -0.744 (inactive); in assay [7] (Rieske KO mouse fibroblast survival, CellTiter-Glo 72 h) it was 0.568 and -1.28; in assay [9] it was -0.065 (inactive). Moreover, in [8], the remaining NAD was 10 nM (inactive). Moreover, the luciferase signal in assay [2] is 68 AU (inactive).

`CCCCS(=N)(=O)CCC(N)C(=O)O` (stereo not given): in assay [10], the inhibition was 1% (inactive). In [11], the fluorescence ratio (interference) was 1 (inactive). Besides, the red/green cell ratio (normalised) in [1] was 0.93 (inactive). In addition, the results for the normalised cell number in assay [1] (setting [15]) and in [1] (setting [16]) were 0.89 and 0.83, respectively. Also, the outcome in [5], in assay [12], in assay [6] and in assay [13] was inactive. Further, the fold change is 0.991 (inactive) in assay [3] (setting [17]) and 1.82 in [3] (setting [18]). The cell count was 9560 in assay [3] (setting [19]) and 9650 in assay [3] (setting [20]). Further, in [9], the z-score is -0.42 (inactive).

For `Cc1cc2nc3c(=O)[nH]c(=O)nc-3n(CC(O)C(O)C(O)CO)c2cc1C` (stereo not given), the survival in assay [14] is 1.58 (inactive). Also, the parasite load remaining in [4] is 149% (inactive) and 66% (inactive) and 85.7% (inactive). Also, the viability in assay [4] was 87.6% and 75.7% and 118%. In addition, in assay [1], the red/green cell ratio (normalised) was 0.96 (inactive). The normalised cell number in assay [1] (setting [15]) is 1.14; in assay [1] (setting [16]), 1.1. Also, the molecule was classed as inactive in [5], in assay [12] and in [6]. For the same molecule, the fold change in [3] (setting [17]) was 0.948 (inactive); in assay [3] (setting [18]), 3.38. The cell count in assay [3] (setting [19]) amounted to 12400; in assay [3] (setting [20]) it was 13100.

As for `Clc1ccc(CCC(Cn2ccnc2)Sc2c(Cl)cccc2Cl)cc1` (stereo not given), the red/green cell ratio (normalised) in assay [1] was 0.84 (inactive). The normalised cell number in assay [1] (setting [15]) was found to be 1.26; in [1] (setting [16]), 1.06. Also, the result in assay [12] and in [6] was inactive. In addition, in assay [8], the remaining NAD was 10 nM (inactive).
